Columns and labels:
Assay in all cases: DAPPL (digital affinity profiling via proximity ligation, sequencing); 10 mM Tris-HCl pH 7.5, 50 mM NaCl, 1 mM DTT, 4% glycerol, room temperature, 30 min; GST-TFs on glutathione beads, 16-mer random dsDNA library, 0.1% formaldehyde crosslink after washing; high values mean tight binding
Conditions in all cases: protein: recombinant; tags: N-terminal GST; dsDNA, one strand shown
FLI1 = target: T1, FLI1 (Homo sapiens, UniProt Q01543 1-452)
T1 sequence: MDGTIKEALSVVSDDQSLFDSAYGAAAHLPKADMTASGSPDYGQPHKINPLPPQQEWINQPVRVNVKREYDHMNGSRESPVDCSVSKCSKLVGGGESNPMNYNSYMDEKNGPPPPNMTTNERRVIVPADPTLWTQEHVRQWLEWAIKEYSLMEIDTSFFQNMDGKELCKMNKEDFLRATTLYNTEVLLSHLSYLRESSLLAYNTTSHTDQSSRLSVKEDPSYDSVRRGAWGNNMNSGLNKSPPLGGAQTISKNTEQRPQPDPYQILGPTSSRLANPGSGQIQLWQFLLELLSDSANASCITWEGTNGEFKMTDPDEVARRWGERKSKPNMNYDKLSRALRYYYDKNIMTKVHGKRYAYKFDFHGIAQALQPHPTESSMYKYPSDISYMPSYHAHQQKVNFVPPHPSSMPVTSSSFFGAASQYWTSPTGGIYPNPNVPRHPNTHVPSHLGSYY
Summary of the method: (§1)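 Pools were built from human transcription factors expressed in yeast as GST fusions, captured on glutathione beads and DNA-barcoded, along with a tag-only sample. Incubation with 200 nmole of a 16-mer random double-stranded DNA library lasted 30 min at room temperature in Tris/NaCl/DTT/glycerol buffer, and was followed by washing, 0.1% formaldehyde crosslinking, proximity ligation, PCR amplification and Illumina NextSeq500 sequencing. Binding signal is the quotient of each hexamer's read frequency for a factor and its frequency for the tag-only sample.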

ELK1 = target: T2, ELK1 (Homo sapiens, UniProt P19419 1-428)
T2 sequence: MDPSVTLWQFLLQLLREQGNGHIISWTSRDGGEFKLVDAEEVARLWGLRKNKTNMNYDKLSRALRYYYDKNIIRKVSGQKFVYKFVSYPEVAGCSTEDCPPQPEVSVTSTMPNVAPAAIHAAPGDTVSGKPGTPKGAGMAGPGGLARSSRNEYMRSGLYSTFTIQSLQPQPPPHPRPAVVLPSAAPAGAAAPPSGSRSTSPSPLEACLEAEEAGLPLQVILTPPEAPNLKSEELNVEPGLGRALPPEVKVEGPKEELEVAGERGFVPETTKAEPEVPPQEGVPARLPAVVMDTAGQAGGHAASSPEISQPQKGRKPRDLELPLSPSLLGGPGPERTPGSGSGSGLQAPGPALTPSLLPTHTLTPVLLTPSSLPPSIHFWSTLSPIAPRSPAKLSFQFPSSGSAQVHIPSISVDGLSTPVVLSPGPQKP
Summary of the method: as §1

GABPA = target: T3, GABPA (Homo sapiens, UniProt Q06546 1-454)
T3 sequence: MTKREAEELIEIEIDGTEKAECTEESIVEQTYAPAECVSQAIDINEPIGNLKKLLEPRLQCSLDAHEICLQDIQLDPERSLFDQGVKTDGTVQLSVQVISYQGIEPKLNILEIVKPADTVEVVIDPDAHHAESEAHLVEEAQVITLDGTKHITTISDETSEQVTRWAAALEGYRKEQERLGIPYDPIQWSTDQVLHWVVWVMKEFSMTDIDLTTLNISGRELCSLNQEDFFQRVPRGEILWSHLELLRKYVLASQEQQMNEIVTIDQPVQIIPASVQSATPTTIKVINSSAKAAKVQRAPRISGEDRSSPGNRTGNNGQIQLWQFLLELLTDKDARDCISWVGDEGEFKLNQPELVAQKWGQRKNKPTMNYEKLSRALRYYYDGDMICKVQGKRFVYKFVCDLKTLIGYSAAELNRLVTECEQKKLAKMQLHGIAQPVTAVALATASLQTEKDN
Summary of the method: as §1

ERG = target: T4, ERG (Homo sapiens, UniProt P11308 1-479)
T4 sequence: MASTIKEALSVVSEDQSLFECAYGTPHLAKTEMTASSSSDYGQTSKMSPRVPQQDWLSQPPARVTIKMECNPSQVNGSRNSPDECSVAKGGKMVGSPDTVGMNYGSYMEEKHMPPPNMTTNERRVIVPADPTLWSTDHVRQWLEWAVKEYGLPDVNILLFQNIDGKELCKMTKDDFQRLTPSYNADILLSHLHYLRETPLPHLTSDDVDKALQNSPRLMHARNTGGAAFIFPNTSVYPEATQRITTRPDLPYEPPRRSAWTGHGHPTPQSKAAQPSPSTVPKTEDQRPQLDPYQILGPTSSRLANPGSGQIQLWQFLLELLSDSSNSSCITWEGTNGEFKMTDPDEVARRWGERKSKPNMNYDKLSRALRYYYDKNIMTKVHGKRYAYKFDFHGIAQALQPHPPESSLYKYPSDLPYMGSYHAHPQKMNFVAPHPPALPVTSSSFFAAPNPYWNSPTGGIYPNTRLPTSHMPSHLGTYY
Summary of the method: as §1

ELF1 = ELF1 (Homo sapiens, UniProt P32519 1-619)
Summary of the method: as §1

EHF = target: T5, EHF (Homo sapiens, UniProt Q9NZC4 1-300)
T5 sequence: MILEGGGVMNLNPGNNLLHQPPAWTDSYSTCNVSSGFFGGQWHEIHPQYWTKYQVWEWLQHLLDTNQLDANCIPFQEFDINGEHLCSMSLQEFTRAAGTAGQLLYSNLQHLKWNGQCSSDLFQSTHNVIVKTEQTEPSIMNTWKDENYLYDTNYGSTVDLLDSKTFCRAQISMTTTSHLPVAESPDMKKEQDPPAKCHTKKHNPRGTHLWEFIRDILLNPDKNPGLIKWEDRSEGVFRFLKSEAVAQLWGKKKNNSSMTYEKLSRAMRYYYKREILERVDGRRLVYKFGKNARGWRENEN
Summary of the method: as §1

SPI1 = SPI1 (Homo sapiens, UniProt P17947 1-270)
Summary of the method: as §1

ELK3 = target: T6, ELK3 (Homo sapiens, UniProt P41970 1-407)
T6 sequence: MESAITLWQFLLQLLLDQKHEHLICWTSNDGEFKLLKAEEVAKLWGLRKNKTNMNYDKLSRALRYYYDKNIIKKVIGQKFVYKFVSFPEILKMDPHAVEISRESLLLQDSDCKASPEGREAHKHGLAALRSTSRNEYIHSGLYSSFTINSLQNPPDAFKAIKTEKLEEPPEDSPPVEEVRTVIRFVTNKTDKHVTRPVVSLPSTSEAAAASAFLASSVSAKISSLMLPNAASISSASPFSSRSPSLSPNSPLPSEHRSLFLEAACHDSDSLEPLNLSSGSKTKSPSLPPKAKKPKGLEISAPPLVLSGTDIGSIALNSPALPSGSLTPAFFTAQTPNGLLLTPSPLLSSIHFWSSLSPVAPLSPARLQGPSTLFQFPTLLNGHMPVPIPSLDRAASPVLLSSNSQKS
Summary of the method: as §1

SPIB = SPIB (Homo sapiens, UniProt Q01892 1-262)
Summary of the method: as §1

ELF1, sequence (P32519 whole entry): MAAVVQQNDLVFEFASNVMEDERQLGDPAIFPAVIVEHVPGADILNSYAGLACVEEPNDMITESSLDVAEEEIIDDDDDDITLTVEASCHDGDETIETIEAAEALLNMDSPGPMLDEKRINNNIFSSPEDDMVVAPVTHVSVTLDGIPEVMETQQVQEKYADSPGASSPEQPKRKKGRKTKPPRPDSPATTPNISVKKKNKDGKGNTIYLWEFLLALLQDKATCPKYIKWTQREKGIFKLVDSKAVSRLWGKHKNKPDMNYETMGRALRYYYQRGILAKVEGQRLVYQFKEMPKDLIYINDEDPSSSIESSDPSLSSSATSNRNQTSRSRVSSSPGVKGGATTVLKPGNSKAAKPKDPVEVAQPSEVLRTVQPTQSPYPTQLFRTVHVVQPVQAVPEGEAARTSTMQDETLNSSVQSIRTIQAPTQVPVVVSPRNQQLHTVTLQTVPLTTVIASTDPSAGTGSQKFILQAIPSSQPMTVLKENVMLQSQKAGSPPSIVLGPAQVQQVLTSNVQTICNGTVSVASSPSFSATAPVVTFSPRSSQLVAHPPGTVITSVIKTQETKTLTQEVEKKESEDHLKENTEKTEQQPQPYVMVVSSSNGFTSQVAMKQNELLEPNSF
SPIB, sequence (Q01892 whole entry): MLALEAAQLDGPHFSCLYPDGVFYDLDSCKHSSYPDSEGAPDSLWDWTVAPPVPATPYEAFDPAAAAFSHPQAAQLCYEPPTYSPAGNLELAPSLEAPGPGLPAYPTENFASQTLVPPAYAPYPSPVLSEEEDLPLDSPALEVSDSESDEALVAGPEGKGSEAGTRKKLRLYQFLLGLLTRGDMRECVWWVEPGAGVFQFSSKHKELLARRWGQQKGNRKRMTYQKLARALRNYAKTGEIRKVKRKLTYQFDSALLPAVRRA

Sequence | binding signal (FLI1) | binding signal (ELK1) | binding signal (GABPA) | binding signal (ERG) | binding signal (ELF1) | binding signal (EHF) | binding signal (SPI1) | binding signal (ELK3) | binding signal (SPIB)
GATATG | 1.15 fold enrichment (6-mer frequency, TF over GST control) | 1.06 fold enrichment (6-mer frequency, TF over GST control) | 1.07 fold enrichment (6-mer frequency, TF over GST control) | 1.11 fold enrichment (6-mer frequency, TF over GST control) | 1.03 fold enrichment (6-mer frequency, TF over GST control) | 1.12 fold enrichment (6-mer frequency, TF over GST control) | 1.06 fold enrichment (6-mer frequency, TF over GST control) | 1.04 fold enrichment (6-mer frequency, TF over GST control) | –
GGTGTT | 1.07 fold enrichment (6-mer frequency, TF over GST control) | 1.13 fold enrichment (6-mer frequency, TF over GST control) | 1.11 fold enrichment (6-mer frequency, TF over GST control) | 1.08 fold enrichment (6-mer frequency, TF over GST control) | 1.09 fold enrichment (6-mer frequency, TF over GST control) | 1.04 fold enrichment (6-mer frequency, TF over GST control) | – | – | 1.02 fold enrichment (6-mer frequency, TF over GST control)
ATCATT | 1.07 fold enrichment (6-mer frequency, TF over GST control) | 1.05 fold enrichment (6-mer frequency, TF over GST control) | 1.06 fold enrichment (6-mer frequency, TF over GST control) | 1.02 fold enrichment (6-mer frequency, TF over GST control) | 1.05 fold enrichment (6-mer frequency, TF over GST control) | 1.01 fold enrichment (6-mer frequency, TF over GST control) | 1.05 fold enrichment (6-mer frequency, TF over GST control) | 1.01 fold enrichment (6-mer frequency, TF over GST control) | –
CAAGGT | 1.1 fold enrichment (6-mer frequency, TF over GST control) | 1.13 fold enrichment (6-mer frequency, TF over GST control) | 1.03 fold enrichment (6-mer frequency, TF over GST control) | 1.07 fold enrichment (6-mer frequency, TF over GST control) | 1.05 fold enrichment (6-mer frequency, TF over GST control) | 1.13 fold enrichment (6-mer frequency, TF over GST control) | 1.02 fold enrichment (6-mer frequency, TF over GST control) | 1.12 fold enrichment (6-mer frequency, TF over GST control) | –
ATGAAG | 1.1 fold enrichment (6-mer frequency, TF over GST control) | 1.1 fold enrichment (6-mer frequency, TF over GST control) | 1.04 fold enrichment (6-mer frequency, TF over GST control) | 1.1 fold enrichment (6-mer frequency, TF over GST control) | 1.04 fold enrichment (6-mer frequency, TF over GST control) | 1.06 fold enrichment (6-mer frequency, TF over GST control) | 1.05 fold enrichment (6-mer frequency, TF over GST control) | 1.05 fold enrichment (6-mer frequency, TF over GST control) | –
ACGTAA | 1.07 fold enrichment (6-mer frequency, TF over GST control) | 1.2 fold enrichment (6-mer frequency, TF over GST control) | 1.17 fold enrichment (6-mer frequency, TF over GST control) | 1.03 fold enrichment (6-mer frequency, TF over GST control) | 1.07 fold enrichment (6-mer frequency, TF over GST control) | 1.04 fold enrichment (6-mer frequency, TF over GST control) | 1.05 fold enrichment (6-mer frequency, TF over GST control) | 1.15 fold enrichment (6-mer frequency, TF over GST control) | –
CCTGAA | 1.35 fold enrichment (6-mer frequency, TF over GST control) | 1.39 fold enrichment (6-mer frequency, TF over GST control) | 1.39 fold enrichment (6-mer frequency, TF over GST control) | 1.41 fold enrichment (6-mer frequency, TF over GST control) | 1.35 fold enrichment (6-mer frequency, TF over GST control) | 1.33 fold enrichment (6-mer frequency, TF over GST control) | 1.35 fold enrichment (6-mer frequency, TF over GST control) | 1.32 fold enrichment (6-mer frequency, TF over GST control) | 1.42 fold enrichment (6-mer frequency, TF over GST control)

Reference: PMC7862700, “An all-to-all approach to the identification of sequence-specific readers for epigenetic DNA modifications on cytosine”
